Measured values from PubChem BioAssay (NCATS).
Inconclusive results are not listed. Unmarked numbers belong to inactive results. The source made the active and inactive calls. The call rests on the fitted dose curve; in most records, active means well fitted curve in the direction sought with a large enough effect in the repeat runs; inconclusive means weak or mixed curves; inactive means no such curve, though single readings can be large; an effect the other way counts as inactive or inconclusive.
Further: nearly all actives have a fitted effect of over 55% in size.
On the % scale 0 is the no-effect control and ±100 the full control effect; potency means the concentration at half of the fitted maximal effect.

Each compound was assayed against Cytochrome P450 2D6 (Homo sapiens) (UniProt P10635) (assay: Cytochrome P450 family 2 subfamily D member 6 (CYP2D6) small molecule antagonists: luciferase biochemical (cell-free) qHTS assay (AID 1645840)). Details: P450-Glo CYP2D6 enzyme, luciferin luminescence, 1 h; series mostly up to 57.4 µM; activity change, negative = inhibition: at the top concentration.
Chain of Cytochrome P450 2D6 (Homo sapiens) (P10635 whole entry, looked up): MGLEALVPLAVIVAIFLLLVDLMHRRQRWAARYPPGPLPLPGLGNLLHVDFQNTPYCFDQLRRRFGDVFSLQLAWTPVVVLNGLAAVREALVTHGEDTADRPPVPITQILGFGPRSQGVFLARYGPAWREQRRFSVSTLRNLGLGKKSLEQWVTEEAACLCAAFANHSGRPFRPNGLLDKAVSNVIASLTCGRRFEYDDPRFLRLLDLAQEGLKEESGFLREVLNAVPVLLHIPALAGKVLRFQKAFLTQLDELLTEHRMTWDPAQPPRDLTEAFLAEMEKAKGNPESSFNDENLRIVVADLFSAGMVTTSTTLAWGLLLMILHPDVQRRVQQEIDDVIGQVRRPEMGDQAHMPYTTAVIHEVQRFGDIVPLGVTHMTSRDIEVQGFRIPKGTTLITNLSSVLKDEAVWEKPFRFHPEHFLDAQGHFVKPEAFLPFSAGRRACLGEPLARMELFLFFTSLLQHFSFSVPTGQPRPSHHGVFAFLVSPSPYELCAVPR
How it was run: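 P450-Glo luminescent screen: recombinant CYP2D6 enzyme–proluciferin substrate mix preincubated with compound 10 min at room temperature, then NADPH regeneration added for 1 h at room temperature. Detection reagent added for 20 min; luciferin light read as relative luminescence units.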
`O=C(Oc1ccccc1)c1ccccc1O` was tested, and the “activity change, negative = inhibition” value was 9.59%.
`Cc1ccc(C(C)OC(=O)C2(C)CCC(C(=O)O)C2(C)C)cc1` (configuration not stated) was tested, and the “activity change, negative = inhibition” value was -0.389%.
`O=C(O)c1cn(C2CC2)c2cc(Cl)c(F)cc2c1=O` was tested, and the “activity change, negative = inhibition” value was -3.46%.
For `CC(C)CCCC(C)NCCC(C)C` (configuration not stated), the Potency was 0.55 µM (active).
With `Cc1sccc1Br` the “activity change, negative = inhibition” value was 7.82%.
With `O=C1Nc2cc(Cl)ccc2Oc2ccccc21` the “activity change, negative = inhibition” value was 0.174%.
In the case of `Cc1ncc([N+](=O)[O-])n1C`, the “activity change, negative = inhibition” value is reported as 5.93%.
`C[C@H](CN1CCCC1)C(=O)c1ccc(C(F)(F)F)cc1` was tested, and the Potency was 2.19 µM (active).
With `COc1cc2c(cc1OC)CN(C(=O)[C@H](C)N[C@@H](CCc1ccccc1)C(=O)O)[C@H](C(=O)O)C2` the “activity change, negative = inhibition” value was -6.9%.
With `CC(=O)Nc1ccn(C2COC(COC(=O)c3ccccc3)O2)c(=O)n1` (configuration not stated) the “activity change, negative = inhibition” value was -23.5%.
For `CCCC(=O)Nc1ccc(O)c(C(C)=O)c1`, the “activity change, negative = inhibition” value was -11.6%.
With `Nc1c2ccccc2nc2ccccc12` the Potency was 17.4 µM (active).
`CCCC(=O)OCOC(=O)C1=C(C)NC(C)=C(C(=O)OC)C1c1cccc(Cl)c1Cl` (configuration not stated) was tested, and the Potency was 16.2 µM (active).
For `CN1[C@@H]2CC[C@H]1CC(NC(=O)n1c(=O)[nH]c3ccccc31)C2` (some centres not stated), the Potency was 1.55 µM (active).
`CC(COc1ccccc1)NN` (configuration not stated) was tested, and the Potency was 16.9 µM (active).
In the case of `CC(=O)c1ccc(O)c(C(N)=O)c1`, the “activity change, negative = inhibition” value is reported as 5.94%.
With `CCN(CC)C(=O)C1CN2CCc3cc(OC)c(OC)cc3C2CC1OC(C)=O` (configuration not stated) the “activity change, negative = inhibition” value was 0.125%.
With `CCOc1c(N2CCOCC2)cnn(C)c1=O` the “activity change, negative = inhibition” value was 5.78%.
In the case of `CN1CCC(Nc2ncc3ncnc(Nc4ccc(F)c(Cl)c4)c3n2)CC1`, the Potency is reported as 15.5 µM (active).
`CCOc1ccc(NS(=O)(=O)c2ccc(N)cc2)nn1` was tested, and the “activity change, negative = inhibition” value was -0.214%.
For `Brc1ccccc1-c1ccccc1`, the Potency was “inactive”.
With `O=[N+]([O-])c1cncn1CCN1CCOCC1` the “activity change, negative = inhibition” value was -1.12%.

These compounds were tested against Cytochrome P450 2C9 (Homo sapiens) (UniProt P11712) (assay: Cytochrome P450 family 2 subfamily C member 9 (CYP2C9) small molecule antagonists: luciferase biochemical (cell-free) qHTS assay (AID 1645842)). Details: P450-Glo CYP2C9 enzyme assay, luciferin luminescence; series mostly up to 57.4 µM; activity change, negative = inhibition: at the top concentration.
Chain of Cytochrome P450 2C9 (Homo sapiens) (P11712 whole entry, looked up): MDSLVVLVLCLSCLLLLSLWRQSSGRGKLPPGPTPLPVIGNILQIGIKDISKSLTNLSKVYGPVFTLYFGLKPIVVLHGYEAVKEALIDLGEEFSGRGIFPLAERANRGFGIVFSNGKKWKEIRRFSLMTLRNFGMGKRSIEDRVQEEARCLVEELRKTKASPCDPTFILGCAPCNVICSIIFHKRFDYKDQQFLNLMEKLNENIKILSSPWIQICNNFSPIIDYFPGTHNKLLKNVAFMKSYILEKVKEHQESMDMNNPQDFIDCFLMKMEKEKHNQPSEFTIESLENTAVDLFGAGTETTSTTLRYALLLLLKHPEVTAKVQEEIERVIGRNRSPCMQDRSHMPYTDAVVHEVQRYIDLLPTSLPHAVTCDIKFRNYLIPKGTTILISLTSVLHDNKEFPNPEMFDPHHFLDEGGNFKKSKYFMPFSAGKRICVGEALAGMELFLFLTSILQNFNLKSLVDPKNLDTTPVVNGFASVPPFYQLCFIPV
How it was run: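 Luminescence, after 20 min with luciferin detection reagent, reflected CYP2C9 turnover during a 1 h NADPH-driven reaction at 37C. Enzyme-substrate mix contained 0.4% bovine serum albumin and was preincubated with compound 10 min at room temperature.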
For `NC(=O)C1(N2CCCCC2)CCN(CCCN2c3ccccc3CCc3ccc(Cl)cc32)CC1`, the Potency was 4.9 µM (active).
In the case of `Cc1ccc2ccc(Cl)cc2n1`, the “activity change, negative = inhibition” value is reported as 15.2%.
In the case of `Cc1cc2nc3ccc(=[N+](C)C)cc-3sc2cc1N`, the Potency is reported as 1.08 µM (active).
In the case of `CC(C)C(=O)OCc1cccc(OC(=O)[C@@H]2N3C(=O)[C@@H](NC(=O)Cc4ccccc4)[C@H]3SC2(C)C)c1`, the Potency is reported as 24.5 µM (active).
In the case of `CC(=O)O[C@H]1CC[C@@]2(C)C(=CC[C@@H]3[C@@H]2CC[C@]2(C)C(C(C)=O)=CC[C@@H]32)C1`, the “activity change, negative = inhibition” value is reported as -13.6%.
With `Cc1coc2ccccc2c1=O` the “activity change, negative = inhibition” value was 12%.
For `CN1CC[C@H](c2c(O)cc(O)c3c(=O)cc(-c4ccccc4Cl)oc23)[C@H](O)C1`, the “activity change, negative = inhibition” value was -22.3%.
For `CC(C)=CCC/C(C)=C/CC/C(C)=C/CCC(=O)OC/C=C(\C)CCC=C(C)C`, the “activity change, negative = inhibition” value was 1.11%.
In the case of `Cc1nc(N)nc(N)c1-c1ccc(Cl)c(Cl)c1`, the “activity change, negative = inhibition” value is reported as 12%.
In the case of `CCCCCCCCCCCC[N+](C)(C)Cc1ccccc1`, the Potency is reported as 15.5 µM (active).
With `C/C(=N\O)[C@@H](C)NCC(C)(C)CN[C@H](C)/C(C)=N/O` the “activity change, negative = inhibition” value was -11.8%.
`CN1C(CSCC(F)(F)F)Nc2cc(Cl)c(S(N)(=O)=O)cc2S1(=O)=O` (configuration not stated) was tested, and the “activity change, negative = inhibition” value was -10.8%.
For `CCCOc1ccc2c(c1)CC[C@@H]1[C@@H]2CC[C@]2(C)C(OC)CC[C@@H]12` (some centres not stated), the Potency was 19.5 µM (active).
With `Cc1cccc(C)c1NC(=O)c1ccc(N)cc1` the “activity change, negative = inhibition” value was 4.83%.
With `Cc1cnc(NS(=O)(=O)c2ccc(N)cc2)nc1` the “activity change, negative = inhibition” value was 23.8%.
With `O=P(O)(O)OCC(O)CO` (configuration not stated) the “activity change, negative = inhibition” value was 2.32%.
In the case of `CCOC(=O)C(O)c1ccccc1` (configuration not stated), the “activity change, negative = inhibition” value is reported as 12%.
For `CC(=O)c1cc2ccccc2s1`, the “activity change, negative = inhibition” value was 16.7%.
For `O=C(Oc1ccccc1)c1ccccc1O`, the “activity change, negative = inhibition” value was -4.77%.
In the case of `Cc1ccc(C(C)OC(=O)C2(C)CCC(C(=O)O)C2(C)C)cc1` (configuration not stated), the “activity change, negative = inhibition” value is reported as -17.2%.
In the case of `O=C(O)c1cn(C2CC2)c2cc(Cl)c(F)cc2c1=O`, the “activity change, negative = inhibition” value is reported as 14.1%.
In the case of `CC(C)CCCC(C)NCCC(C)C` (configuration not stated), the “activity change, negative = inhibition” value is reported as 14.8%.
`Cc1sccc1Br` was tested, and the “activity change, negative = inhibition” value was -8.96%.
In the case of `O=C1Nc2cc(Cl)ccc2Oc2ccccc21`, the “activity change, negative = inhibition” value is reported as 2.17%.
In the case of `Cc1ncc([N+](=O)[O-])n1C`, the “activity change, negative = inhibition” value is reported as 5.12%.
`C[C@H](CN1CCCC1)C(=O)c1ccc(C(F)(F)F)cc1` was tested, and the “activity change, negative = inhibition” value was -1.11%.
For `COc1cc2c(cc1OC)CN(C(=O)[C@H](C)N[C@@H](CCc1ccccc1)C(=O)O)[C@H](C(=O)O)C2`, the “activity change, negative = inhibition” value was 16.1%.
In the case of `CC(=O)Nc1ccn(C2COC(COC(=O)c3ccccc3)O2)c(=O)n1` (configuration not stated), the “activity change, negative = inhibition” value is reported as -5.46%.
For `CCCC(=O)Nc1ccc(O)c(C(C)=O)c1`, the “activity change, negative = inhibition” value was -4.71%.
For `Nc1c2ccccc2nc2ccccc12`, the “activity change, negative = inhibition” value was 39.3%.
In the case of `CCCC(=O)OCOC(=O)C1=C(C)NC(C)=C(C(=O)OC)C1c1cccc(Cl)c1Cl` (configuration not stated), the Potency is reported as 2.04 µM (active).
`CN1[C@@H]2CC[C@H]1CC(NC(=O)n1c(=O)[nH]c3ccccc31)C2` (some centres not stated) was tested, and the “activity change, negative = inhibition” value was 5.34%.
For `CC(COc1ccccc1)NN` (configuration not stated), the Potency was 23.9 µM (active).
For `CC(=O)c1ccc(O)c(C(N)=O)c1`, the “activity change, negative = inhibition” value was 9.79%.
In the case of `CCN(CC)C(=O)C1CN2CCc3cc(OC)c(OC)cc3C2CC1OC(C)=O` (configuration not stated), the “activity change, negative = inhibition” value is reported as 5.42%.
For `CCOc1c(N2CCOCC2)cnn(C)c1=O`, the “activity change, negative = inhibition” value was 5.4%.
For `CN1CCC(Nc2ncc3ncnc(Nc4ccc(F)c(Cl)c4)c3n2)CC1`, the “activity change, negative = inhibition” value was 8.48%.
`CCOc1ccc(NS(=O)(=O)c2ccc(N)cc2)nn1` was tested, and the “activity change, negative = inhibition” value was 19.1%.
`Brc1ccccc1-c1ccccc1` was tested, and the “activity change, negative = inhibition” value was 6.5% [at 115 µM].
`O=[N+]([O-])c1cncn1CCN1CCOCC1` was tested, and the “activity change, negative = inhibition” value was 18.1%.
